LmPK inhibitor = qHTS Assay for Inhibitors of Leishmania Mexicana Pyruvate Kinase (LmPK); Q27686; purified LmPK, Kinase-Glo ATP luminescence, 1 h; Potency, µM (doses to about 57.5 µM), inactives show at the top dose activity change, negative = inhibition, usual class: inhibitors; 290,000 compounds, 0.37% hits; AID 1721, 2009; also: potency is read from the fitted curve at half-maximal effect; % is scaled to controls: 0 for no effect and ±100 for the full control effect
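ATP generated from ADP (0.1 mM) and PEP (0.5 mM) by 0.1 nM LmPK over 1 h at room temperature (pH 7.2 imidazole buffer) was detected by coupled luciferase luminescence. Values were normalized to uninhibited and no-enzyme wells.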
Cycloheximide cs = Cycloheximide Counterscreen for Small Molecule Inhibitors of Shiga Toxin; max response, %; cell reporter, cycloheximide protein synthesis inhibition counterscreen; 300,000 compounds, 12% hits; in the data active = max response mostly above about 13%, no sharp cut-off; inactive = mostly below about 14%; also: read at 38.3 µM for the half of the compounds with a filed dose; 0% is about no effect
Shiga inhibitor = A qHTS for Small Molecule Inhibitors of Shiga Toxin | 290,000 compounds, 9.2% hits | inhibition, % at 38.7 µM | Vero cells, Shiga toxin protein synthesis inhibition reporter; in the data active = inhibition mostly above about 28%, no sharp cut-off; inactive = mostly below about 43%; also: 0% is about no effect
TbPYK inhibitor = qHTS of Trypanosoma Brucei Inhibitors; pyruvate kinase (Trypanosoma brucei), Q57TT1; TbPYK enzyme, Kinase-Glo Plus ATP luminescence, 45 min; Potency, µM (top dose mostly 76.8 µM), for inactives: at the highest dose activity, negative = inhibition, most hits filed as inhibitors; 410,000 compounds, 0.12% hits; AID 624173, 2012; also: potency is read from the fitted curve at half-maximal effect; % is scaled to controls: 0 for no effect and ±100 for the full control effect; nearly all actives have a fitted effect of over 50% in size
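Screened from lowest to highest concentration, compounds were pinned into TbPYK/substrate mixtures, and ADP (130 uM final) was added. Plates sat at room temperature for 45 min prior to Kinase-Glo Plus detection by luminescence.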
RE007 growth inh = qHTS Assay for Inhibitors of the HIV-1 protein Vpr; S. pombe RE007 Vpr strain, BacTiter-Glo ATP luminescence, 24 h; 360,000 compounds, 0.21% hits; Potency, µM (highest dose often 92.2 µM), without a hit: at the highest dose activity change, negative = less growth, most hits filed as inhibitors; AID 651644, 2012; active = well fitted falling curve with a large enough effect; inconclusive = small, poorly fitted or top-dose-only effect; inactive = no such curve, though single readings can be large or run the other way; also: potency is read from the fitted curve at half-maximal effect; % is scaled to controls: 0 for no effect and ±100 for the full control effect; nearly all actives have a fitted effect of over 50% in size
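Fission yeast RE007 carrying one integrated HIV-1 vpr copy, seeded at OD 0.01 in PMG+AL medium with 23 nL pinned compound. Grown 24 h at 30 degrees; viability read by BacTiter-Glo luminescence after 5 min.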
FBPA Giardia inh = qHTS Assay for Inhibitors of Fructose-1,6-bisphosphate Aldolase from Giardia Lamblia. A8B2U2. purified Giardia FBPA. Potency, µM (doses to about 59.6 µM), inactives show top-dose activity, negative = inhibition, usual class: inhibitors. 290,000 compounds, 0.71% hits. AID 2451, 2010; also: potency is read from the fitted curve at half-maximal effect; % is scaled to controls: 0 for no effect and ±100 for the full control effect; nearly all actives have a fitted effect of over 55% in size
Target sequence (A8B2U2 whole entry, looked up): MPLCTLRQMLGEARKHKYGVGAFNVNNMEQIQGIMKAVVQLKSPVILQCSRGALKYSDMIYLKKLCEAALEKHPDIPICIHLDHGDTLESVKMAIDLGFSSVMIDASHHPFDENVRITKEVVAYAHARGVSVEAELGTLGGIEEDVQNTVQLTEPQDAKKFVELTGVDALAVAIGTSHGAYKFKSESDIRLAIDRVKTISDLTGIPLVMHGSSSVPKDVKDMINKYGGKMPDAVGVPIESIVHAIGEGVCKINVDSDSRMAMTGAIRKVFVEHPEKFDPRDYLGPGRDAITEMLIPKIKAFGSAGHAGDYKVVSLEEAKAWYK
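Giardia FBPA (40 nM reagent) was preincubated 10 min at RT with compound (up to 57.5 uM final), then substrate plus GAPDH/TPI/NAD/arsenate coupling system with diaphorase/resazurin was added; resorufin fluorescence (525/598 nm) was read after 20 min.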
Starred values were filed as active, the others as inactive; ? = inconclusive; / = not tested or not shown; [ ] = remark or other dose. The entries come from a sample that favours hits as a whole. Unless noted, calls follow the shape of the dose curve; as a rule, active = well fitted curve in the direction sought with a large enough effect; inconclusive = small, poorly fitted or top-dose-only effect, or another doubt; inactive = no such curve, though single readings can be large; an effect the other way counts as inactive or inconclusive.

SMILES | LmPK inhibitor | Cycloheximide cs | Shiga inhibitor | TbPYK inhibitor | RE007 growth inh | FBPA Giardia inh
Cc1ccc(S(=O)(=O)N2CCC(C(=O)OCC(=O)Nc3cc(S(C)(=O)=O)ccc3Cl)CC2)cc1C | -1% | 1 | -4 | 4% | -5% | /
O=C(Nc1nc2c(s1)CCCC2)c1ccc(Br)s1 | -7% | 42* | 111* | -9% | -14% | -15%
CCOC1=C2[C@H](c3ccccc3)N(S(=O)(=O)c3ccc(C)cc3)[C@H](C(C)C)[C@H]2n2c(=O)n(-c3ccccc3)c(=O)n2C1 | / | / | / | 4% | -6% | /
O=C(COC(=O)CCN1C(=O)C2CC=CCC2C1=O)Nc1ccc([N+](=O)[O-])cc1 (stereo not given) | / | / | / | -8% | -3% | /
Cc1ccc2oc(C(=O)N(CCO)Cc3ccccc3)c(C)c2c1 | 5% | -1 | -3 | -5% | -14% | 3%
Cc1ccccc1-c1noc(CCC(=O)NC2CCCCC2)n1 | 1% | -4 | -11 | 4% | -1% | 0%
Cc1nnc(N2C(=O)C(O)=C(C(=O)c3ccco3)C2c2ccc(F)cc2)s1 (stereo not given) | 1% | -2 | -5 | 0% | 1% | 0%
COc1ccc(Cc2nc3ccc(C(=O)N4CCC(C(N)=O)CC4)cc3o2)cc1 | / | / | / | -1% | 1% | /
Cc1ccc(NC(=O)COc2ccc(/C(N)=N/O)cc2)cc1C | 1% | 5 | 84* | 1% | -6% | 2%
Cc1ccc(OCC(=O)O/N=C(\N)c2ccncc2)cc1C | -7% | 29* | 54* | -5% | 0% | 13%
COc1ccc2sc(N(Cc3cccnc3)C(=O)c3cccs3)nc2c1 | / | / | / | 1%[15.4 µM] | / | /
COc1ccc(C2CC(c3ccc(Br)cc3)=NN2C(=O)c2cccnc2)cc1 (stereo not given) | 2% | -6 | -16 | 0% | -11% | 6%
CCOC(=O)c1ccc(-c2ccc(C=O)o2)cc1 | -5% | 48* | 80* | 0% | -22% | -2%
CC1CCC(NC(=O)c2cc3c(=O)n(C)c4ccccc4c3n2C)CC1 (stereo not given) | -1% | 18* | 17 | 5% | 23% | -12%
Nc1nc(-c2ccccn2)nc(N)c1Cc1c(F)cccc1Cl | -11% | 34* | 43 | -2% | ? | 9%
COc1cc(-c2nc(-c3ccc(Br)o3)no2)cc(OC)c1OC | 8% | 2 | -1 | 1% | 7% | 2%
Cc1ccccc1Nc1n[nH]c(=S)s1 | / | / | / | ? | -12% | /
Cc1nnc(N2C(=O)C(=O)/C(=C(/O)c3ccc4c(c3)CC(C)O4)C2c2ccccc2F)s1 (stereo not given) | 3% | 14* | 18 | -3% | 3% | 3%
COc1cc(OC)c(C(=O)COc2ncnc3ccccc23)c(OC)c1 | 0% | -4 | 32 | -4% | 3% | -3%
COCC(=O)n1nc(NCc2ccc(OC)cc2)nc1NCc1ccc(OC)cc1 | -3% | -1 | -5 | ? | 9% | -6%
Nc1cccc(NC(=O)c2cccs2)c1 | -8% | 15* | 20 | -1% | 3% | -17%
O=C(CSc1ncnc2nc[nH]c12)c1ccc2ccccc2c1 | 1% | 33* | 42* | 2% | 1% | -14%
COc1cc(/C=N/NC(=S)Nc2cccc(S(=O)(=O)N(C)C)c2)ccc1O | 3% | 30* | 49* | -4% | 5% | 6%
COc1ccc(NS(=O)(=O)c2ccc3[nH]c4c(c3c2)CCCCC4)cc1 | / | / | / | 3% | / | /
O=C1c2ccccc2C(=O)N1CCSc1nncs1 | 2% | -2 | 7 | 2% | 0% | 7%
SMILES | LmPK inhibitor | Cycloheximide cs | Shiga inhibitor | TbPYK inhibitor | RE007 growth inh | FBPA Giardia inh
Cc1ccc2nc(C)cc(N3CCOCC3)c2c1 | -2% | 1 | 38 | -8% | -4% | -5%
CCn1c(C)c(C(=O)Nc2ccc(OC)cc2)c2cc(OC)ccc21 | 1% | 19* | 27 | 0% | -6% | -9%
COc1ccc(C2N3CC4(C)CN2CC(c2ccccc2)(C3)C4=O)cc1 (stereo not given) | / | / | / | 0% | / | /
Cc1nc(-c2nnc(-c3ccccc3)o2)c(C(F)(F)F)o1 | 1% | 28* | 49* | -1% | -20% | -2%
NC(=O)[C@@H]1CCCN1C(=O)c1cc(COc2ccc3c(c2)CCCC3)on1 | 0% | 36* | 34* | 0% | 6% | /
CN(c1nnc(NC(=O)Nc2ccc(Br)cc2)s1)C1CCCCC1 | / | / | / | -7% | / | /
CCc1c(C)sc(NC(=O)c2cc(C(C)C)on2)c1C#N | 9% | 13* | 55* | 7% | -23% | -23%
CCOC(=O)Cn1nc2oc(=O)c(CCN3CCN(c4ccccc4OC)CC3)c(C)c2c1C | / | / | / | 4% | -12% | /
CCCCOC(=O)Nc1ccc(N2CCCCC2)cc1 | 9% | 43* | 94 | -19% | -19% | -17%
CCC(=O)Nc1ccccc1C(=O)OCC(=O)c1ccccc1 | 0% | 20* | 89* | 0% | 2% | /
O=C(O)c1cccc2c1C(=O)c1cc([N+](=O)[O-])ccc1-2 | / | / | / | -8% | 8% | /
COC(=O)c1ccc(NC(=O)CSc2nnnn2C2CCCCC2)cc1 | 0% | 4 | -2 | -1% | 6% | 7%
Cc1ccc(-c2c(C(=O)N3CCN(c4cc(Cl)ccc4C)CC3)oc(=O)c3ccccc23)cc1 | / | / | / | 0% | / | /
Cc1cc(C(=O)OCC(=O)Nc2ccccc2C)c(C)o1 | / | / | / | 3% | 13% | /
CCc1ccc(NC(=O)C(=O)N/N=C(\C)CC(=O)NCc2ccc(Cl)cc2)cc1 | -3% | 12 | 4 | 2% | -29% | 1%
Cc1cc(C)c2cc(C(=O)Nc3ccccc3)[nH]c2c1 | 1% | 42* | 72* | -12% | 6% | -22%
COc1ccc(C2CC(=O)N(Cc3ccccc3)c3c2c(C)nn3-c2nc(C)cc(C)n2)c(OC)c1 (stereo not given) | / | / | / | -8% | / | /
Oc1ccc(Br)cc1/C=N/N1CCN(Cc2ccccc2)CC1 | 4% | -3 | 3 | 4% | ? | 0%
CCc1ccc2[nH]c(=O)c(CN(Cc3ccc(F)cc3)C(c3nnnn3CCN3CCOCC3)C(C)C)cc2c1 (stereo not given) | -3% | 43* | 28* | 5% | 3% | 12%
Cc1cccc(NC(=O)CSc2nnc(-c3ccccc3C)o2)c1 | 1% | 37* | 69* | -3% | 10% | -3%
COc1cccc(CN2CCCN(Cc3ccc(F)cc3)S2(=O)=O)c1 | / | / | / | -3%[15.4 µM] | / | /
COc1ccc(N(CC(=O)NCCSCc2ccc(Cl)cc2)S(C)(=O)=O)cc1Cl | 1% | -2 | -5 | 2% | -8% | 4%

Source: PubChem BioAssay (National Center for Advancing Translational Sciences (NCATS))
